# Values without a mark were called inactive. Results filed as inconclusive are left out. Entries that show only a call come without a potency. Active and inactive are the calls of the source. Unless noted, the call rests on the fitted dose curve; in most records, active means well fitted curve in the direction sought with a large enough effect; inconclusive means small, poorly fitted or top-dose-only effect, or another doubt; inactive means no such curve, though single readings can be large; an effect the other way counts as inactive or inconclusive.
# What was measured:
# [1] = target: DNA repair nuclease/redox regulator APEX1 (Homo sapiens) (UniProt P27695); assay: qHTS Validation Assay for Inhibitors of the Human Apurinic/apyrimidinic Endonuclease 1 (APE1) (AID 1705;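 further: TAMRA fluorescence gain over two minutes as APE1 cuts a quenched THF abasic duplex; series mostly up to about 57 µM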)
# Method in brief: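 Human APE1 was preincubated with compound for 15 min at room temperature, then 50 nM (final) THF-abasic double-stranded DNA substrate bearing 5'-TAMRA and 3'-BHQ-2 was added. Incision-driven fluorescence rise (ex 525/em 598 nm) was read kinetically.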
# [2] = qHTS for differential inhibitors of proliferation of Plasmodium falciparum line GB4 (AID 1816); conditions: Potency: Plasmodium falciparum GB4 proliferation inhibition;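 further: parasite growth measured after 72 h incubation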; further: potency means the concentration at half of the fitted maximal effect
# [3] = qHTS for differential inhibitors of proliferation of Plasmodium falciparum line Dd2 (AID 1882); conditions: Potency: Plasmodium falciparum Dd2 proliferation inhibition; further: nearly all actives have a fitted effect of over 65% in size; further: potency means the concentration at half of the fitted maximal effect
# Method in brief: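 RBC culture, 0.3% parasitemia / 2.5% Hct final; cpd added by pin tool in DMSO; 72 h, 37 C, 5% CO2; lysis buffer + SYBR Green I, o/n RT dark; FI 485/535; norm. to artemisinin 0.29 uM and DMSO.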
# [4] = qHTS for differential inhibitors of proliferation of Plasmodium falciparum line HB3 (AID 1886); conditions: Potency: Plasmodium falciparum HB3 proliferation inhibition;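 further: parasites grown with compound for 72 h before SYBR Green readout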; further: potency means the concentration at half of the fitted maximal effect
# [5] = target: Ferritin light chain (Equus caballus) (UniProt P02791); assay: qHTS Validation Assay for Identification of Novel General Anesthetics (AID 2323); further: series mostly up to about 77 µM
# Method in brief: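 Competitive displacement of profluorescent 1-aminoanthracene (1-AMA, 50% saturated solution in PBS) from 10 uM horse-spleen apoferritin. Compounds incubated 10 min at room temperature; fluorescence read at 380 nm excitation/535 nm emission, normalized to free 1-AMA and complex, fitted with four-parameter Hill equation.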
# [6] = target: ATP-dependent DNA helicase Q1 (Homo sapiens) (UniProt P46063); assay: qHTS Validation Assay for Inhibitors of RecQ-Like Dna Helicase 1 (RECQ1) (AID 2353)
# Method in brief: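 RECQ1T1 50 nM; forked duplex (20 bp + 30-nt ss tails) 200 nM, ATP 2 mM final; pH 8.0, 2 mM MgCl2, 2.5 ug/ml poly(dI-dC); 15 min compound preincubation; discontinuous kinetic read over 2 h at RT.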
# [7] = Validation screen for inhibitors of Lassa infection (AID 463096; calls by dose curve)
# [8] = target: M-phase phosphoprotein 8 (Homo sapiens) (UniProt Q99549); assay: qHTS Validation Assay for Inhibitors for MPP8 Chromodomain Interactions with Methylated Histone Tails (AID 488949); further: nearly all actives have a fitted effect of over 55% in size; further: potency means the concentration at half of the fitted maximal effect
# Method in brief: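 MPP8 (50 nM) was preincubated with biotinylated H3(1-18)K9me3 peptide (50 nM) in PBS pH 7.4, 0.01% Tween-20 for 30 min at room temperature, then with compounds for 30 min; binding was detected by AlphaScreen.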
# [9] = target: Transient receptor potential cation channel subfamily V member 1 (Homo sapiens) (UniProt Q8NER1); assay: HTS Assay for Compounds that Act as Enhancers of the Vanilloid Receptor 1 (AID 488979)
# Method in brief: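 TRPV1 cells loaded with Fluo-8 calcium dye; compound added and Ca2+ signal (ex 480/em 520 nm) followed 3 min, then capsaicin at EC20 added and read 2 more min to detect enhancement.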
# [10] = target: Thyrotropin receptor (Homo sapiens) (UniProt P16473); assay: qHTS Assay for Antagonists of the Thyroid Stimulating Hormone Receptor (AID 488980); further: series mostly up to about 58 µM
# Method in brief: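 HEK293 cells transfected with human TSHR, suspended in HEPES-buffered HBSS with 70 uM RO 20-1724, were treated with compounds plus TSH at EC80 (4 nM final). cAMP was measured by competitive HTRF (cryptate anti-cAMP antibody, cAMP-d2 acceptor).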
# [11] = target: Thyrotropin-releasing hormone receptor (Homo sapiens) (UniProt P34981); assay: qHTS for Small Molecule Agonists and Allosteric Enhancers of Human TRH Receptor: Validation Screen for Agonists (AID 493127;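 active means calcium activation more than 3 SD above the typical response in the agonist read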;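 further: intracellular calcium rise by fluo-8 fluorescence before TRH EC20 addition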); conditions: TRH receptor agonist cell assay; at 2 µM; stronger effect = higher value
# Method in brief: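 Read-out: intracellular calcium release measured kinetically by FDSS (fluo-8, ex 480/em 530 nm), 1 reading/s after a 10-cycle baseline. TRHR cells, 2000/well, cultured 18 h at 33.5C, dye-loaded at room temp. Compound-evoked positive calcium signal flags agonists.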
# [12] = target: Galactokinase (Homo sapiens) (UniProt P51570); assay: qHTS Validation Assay for Inhibitors of Human Galactokinase (GALK) (AID 493189)
# Method in brief: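 GALK (5 nM) with 35 uM ATP and 100 uM galactose in HEPES pH8.0, MgCl2, NaCl, DTT, BSA; 1 h at room temperature. Residual ATP read by Kinase-Glo Plus luminescence after 10 min.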
# [13] = Validation screen for small molecules that induce DNA re-replication in SW480 colon adenocarcinoma cells (AID 504364)
# Method in brief: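 Read-out: total Hoechst intensity of nuclei by fluorescence scanning imager; hits raise the fraction of nuclei with elevated DNA content. Cells received compound for 48 hr at 37 C before a 40 min stain.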
# [14] = qHTS for Inflammasome Signaling Inhibitors: IL-1-beta AlphaLISA screen against the NCATS CANVASS Library (AID 1347379);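 further: human THP-1 cells primed with LPS then triggered with ATP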
# Method in brief: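 THP-1, 1 hr compound pre-incubation, then LPS 250 ng/mL + ATP 1.25 mM (final); 16 hr total with compound; IL-1B AlphaLISA, ex 680/em 615 nm; 11-point qHTS, up to 57.5 uM final.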
# [15] = qHTS for Activators of p53 Stress Response Pathway screened against the NCATS CANVASS Library (AID 1347388)
# Method in brief: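 p53RE-bla HCT-116 cells (4000/well) were pre-incubated for 5 h, then treated with compound (11 points) for 16 h at 37C. After 2 h with CCF4, the 460/530 nm ratio gave reporter activation; CellTiter-Glo measured viability.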
# [16] = Secretion counterscreen for inhibitors of the SERCaMP assay screened against the NCATS CANVASS Library (AID 1347390);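 further: light from luciferase secreted into medium read as a measure of general secretion; series mostly up to about 77 µM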
# Method in brief: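 SH-SY5Y cells expressing constitutively secreted GLuc, 1000 cells/well, attached 4 h at 37C, then exposed to compounds (0.001 - 77 uM, 11-pnt series) for 20 h. Coelenterazine added; luminescence read to flag secretory-pathway interferers.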
# [17] = qHTS for activators of Nrf2/ARE signaling pathway screened against the NCATS CANVASS Library (AID 1347391); further: nearly all actives have a fitted effect of over 60% in size
# Method in brief: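 HepG2 ARE-bla; cpd 11-pt qHTS, 16 h 37C/5% CO2; CCF4 substrate 2 h RT; read ex 405 / em 460 + 530 nm. Viability by CellTiter-Glo luminescence, 30 min RT.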
# [18] = qHTS for inhibitors of ER calcium dysfunction: SERCaMP assay screened against the NCATS CANVASS Library (AID 1347393); further: nearly all actives have a fitted effect of over 40% in size; further: potency means the concentration at half of the fitted maximal effect
# Method in brief: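 SH-SY5Y GLuc-SERCaMP, 1000 cells/well, 4 h attach; cpd 16 h, 37C/5% CO2; thapsigargin (added as 6x 600 nM) 4 h; coelenterazine; luminescence. Reduced reporter release = ER Ca stabilization.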
# [19] = qHTS for inhibitors of Rabies Virus screened against the NCATS CANVASS Library (AID 1347402; calls by dose curve; further: series mostly up to about 46 µM)
# [20] = target: Nuclear receptor subfamily 1 group I member 3 (Homo sapiens) (UniProt Q14994); assay: qHTS for Constitutive Androstane Receptor (CAR) Antagonist screened against the NCATS CANVASS Library (AID 1347372); further: potency means the concentration at half of the fitted maximal effect
# Method in brief: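 Luminescence readout (ONE-Glo, 30 min RT) of CYP2B6-2.2kb reporter in HepG2-hCAR cells after 24hr, 37C treatment with compound against 50 nM CITCO; CellTiter-Fluor viability read beforehand.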
# Sequence of Galactokinase (Homo sapiens) (P51570 whole entry, looked up): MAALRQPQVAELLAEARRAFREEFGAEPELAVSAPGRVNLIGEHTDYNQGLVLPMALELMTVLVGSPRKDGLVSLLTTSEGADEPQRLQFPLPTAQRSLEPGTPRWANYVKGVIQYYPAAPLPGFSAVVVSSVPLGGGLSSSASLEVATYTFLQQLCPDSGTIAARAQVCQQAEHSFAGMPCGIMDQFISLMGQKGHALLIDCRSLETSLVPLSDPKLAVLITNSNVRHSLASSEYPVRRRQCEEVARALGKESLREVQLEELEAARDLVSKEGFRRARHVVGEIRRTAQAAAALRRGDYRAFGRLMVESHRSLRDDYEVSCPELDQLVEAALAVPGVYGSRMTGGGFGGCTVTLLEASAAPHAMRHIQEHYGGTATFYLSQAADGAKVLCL
# Sequence of Transient receptor potential cation channel subfamily V member 1 (Homo sapiens) (Q8NER1 whole entry, looked up): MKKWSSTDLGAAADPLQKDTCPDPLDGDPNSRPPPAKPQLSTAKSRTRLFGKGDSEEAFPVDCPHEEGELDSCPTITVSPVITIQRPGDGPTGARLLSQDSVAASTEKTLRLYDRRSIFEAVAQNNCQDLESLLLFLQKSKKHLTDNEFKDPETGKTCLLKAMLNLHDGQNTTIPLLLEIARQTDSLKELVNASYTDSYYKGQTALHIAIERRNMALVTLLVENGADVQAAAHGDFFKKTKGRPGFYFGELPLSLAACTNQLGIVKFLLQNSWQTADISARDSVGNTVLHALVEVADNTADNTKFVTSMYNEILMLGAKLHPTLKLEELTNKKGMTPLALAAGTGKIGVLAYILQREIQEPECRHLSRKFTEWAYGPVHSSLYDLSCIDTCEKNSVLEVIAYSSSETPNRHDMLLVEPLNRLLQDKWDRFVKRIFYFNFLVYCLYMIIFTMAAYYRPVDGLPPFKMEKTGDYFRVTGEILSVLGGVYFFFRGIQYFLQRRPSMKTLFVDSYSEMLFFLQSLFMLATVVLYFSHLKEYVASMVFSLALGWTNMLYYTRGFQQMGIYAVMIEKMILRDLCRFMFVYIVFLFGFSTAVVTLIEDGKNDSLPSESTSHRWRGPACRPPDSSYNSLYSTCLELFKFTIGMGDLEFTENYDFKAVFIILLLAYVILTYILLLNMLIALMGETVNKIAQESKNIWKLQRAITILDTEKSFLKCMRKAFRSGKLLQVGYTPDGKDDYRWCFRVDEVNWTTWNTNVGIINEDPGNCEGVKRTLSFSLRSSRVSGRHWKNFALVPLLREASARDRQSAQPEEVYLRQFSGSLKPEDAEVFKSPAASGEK
# Sequence of ATP-dependent DNA helicase Q1 (Homo sapiens) (P46063 whole entry, looked up): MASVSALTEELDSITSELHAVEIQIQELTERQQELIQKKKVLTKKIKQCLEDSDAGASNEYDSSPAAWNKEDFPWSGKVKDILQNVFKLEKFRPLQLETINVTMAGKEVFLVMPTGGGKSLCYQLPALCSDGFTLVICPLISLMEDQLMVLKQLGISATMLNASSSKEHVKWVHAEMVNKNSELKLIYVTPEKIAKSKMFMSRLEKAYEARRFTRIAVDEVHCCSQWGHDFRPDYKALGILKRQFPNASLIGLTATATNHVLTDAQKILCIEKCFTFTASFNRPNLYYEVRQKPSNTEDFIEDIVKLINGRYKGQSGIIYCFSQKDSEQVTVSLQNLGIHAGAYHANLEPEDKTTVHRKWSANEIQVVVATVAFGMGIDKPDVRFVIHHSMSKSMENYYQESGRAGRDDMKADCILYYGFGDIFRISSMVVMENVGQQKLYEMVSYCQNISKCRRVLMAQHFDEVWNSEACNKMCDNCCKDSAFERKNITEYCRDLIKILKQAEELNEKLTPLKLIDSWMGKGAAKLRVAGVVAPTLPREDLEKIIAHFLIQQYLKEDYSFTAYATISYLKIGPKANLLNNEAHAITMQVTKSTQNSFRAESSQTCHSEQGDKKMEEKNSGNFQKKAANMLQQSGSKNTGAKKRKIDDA
# Sequence of DNA repair nuclease/redox regulator APEX1 (Homo sapiens) (P27695 whole entry, looked up): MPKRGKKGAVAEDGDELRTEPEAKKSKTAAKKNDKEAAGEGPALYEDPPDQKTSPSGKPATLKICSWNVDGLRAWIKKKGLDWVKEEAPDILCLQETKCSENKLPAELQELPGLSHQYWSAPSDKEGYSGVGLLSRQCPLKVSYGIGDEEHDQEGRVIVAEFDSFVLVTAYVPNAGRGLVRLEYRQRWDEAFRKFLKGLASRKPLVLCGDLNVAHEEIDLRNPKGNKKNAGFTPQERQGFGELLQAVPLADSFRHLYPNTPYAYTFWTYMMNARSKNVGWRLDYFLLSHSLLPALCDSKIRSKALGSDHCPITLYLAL
# Sequence of Ferritin light chain (Equus caballus) (P02791 2-175 limits assumed): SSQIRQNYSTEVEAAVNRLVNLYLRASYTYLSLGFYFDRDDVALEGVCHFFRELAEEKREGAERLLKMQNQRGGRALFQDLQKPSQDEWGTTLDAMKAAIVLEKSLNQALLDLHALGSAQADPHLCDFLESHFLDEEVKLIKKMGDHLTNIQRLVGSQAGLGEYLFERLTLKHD
# Sequence of M-phase phosphoprotein 8 (Homo sapiens) (Q99549 whole entry, looked up): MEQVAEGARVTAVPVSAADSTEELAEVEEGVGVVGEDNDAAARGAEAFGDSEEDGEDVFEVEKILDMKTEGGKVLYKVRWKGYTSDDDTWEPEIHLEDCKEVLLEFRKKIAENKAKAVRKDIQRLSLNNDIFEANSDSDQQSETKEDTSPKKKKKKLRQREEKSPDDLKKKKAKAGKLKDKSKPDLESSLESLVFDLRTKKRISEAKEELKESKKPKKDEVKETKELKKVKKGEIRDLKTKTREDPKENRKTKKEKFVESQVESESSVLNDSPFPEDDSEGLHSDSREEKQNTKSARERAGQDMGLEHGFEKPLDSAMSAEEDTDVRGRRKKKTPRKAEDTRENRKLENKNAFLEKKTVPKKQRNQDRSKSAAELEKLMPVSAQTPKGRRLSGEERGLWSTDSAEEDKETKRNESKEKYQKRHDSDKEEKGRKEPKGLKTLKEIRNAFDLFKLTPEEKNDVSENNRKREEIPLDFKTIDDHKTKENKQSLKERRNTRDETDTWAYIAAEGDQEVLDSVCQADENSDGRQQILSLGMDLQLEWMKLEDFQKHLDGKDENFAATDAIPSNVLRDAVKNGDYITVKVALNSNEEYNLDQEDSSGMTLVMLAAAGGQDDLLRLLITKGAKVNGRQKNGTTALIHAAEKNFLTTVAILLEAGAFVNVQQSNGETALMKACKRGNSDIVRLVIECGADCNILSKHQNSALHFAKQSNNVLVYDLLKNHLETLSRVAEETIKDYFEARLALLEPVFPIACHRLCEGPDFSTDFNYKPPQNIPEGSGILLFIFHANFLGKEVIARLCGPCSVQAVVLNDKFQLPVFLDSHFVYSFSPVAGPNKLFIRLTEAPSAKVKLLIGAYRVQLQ
# Sequence of Thyrotropin-releasing hormone receptor (Homo sapiens) (P34981 whole entry, looked up): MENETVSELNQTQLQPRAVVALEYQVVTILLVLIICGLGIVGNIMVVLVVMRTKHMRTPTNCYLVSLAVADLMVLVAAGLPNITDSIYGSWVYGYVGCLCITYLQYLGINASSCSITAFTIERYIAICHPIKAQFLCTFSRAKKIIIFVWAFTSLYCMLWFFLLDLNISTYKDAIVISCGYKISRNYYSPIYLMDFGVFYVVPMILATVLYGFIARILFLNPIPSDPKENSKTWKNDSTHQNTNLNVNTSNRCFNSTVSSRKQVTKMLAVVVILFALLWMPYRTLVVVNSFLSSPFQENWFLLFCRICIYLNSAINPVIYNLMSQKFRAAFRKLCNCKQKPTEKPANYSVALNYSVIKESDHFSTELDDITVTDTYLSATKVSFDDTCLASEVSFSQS
# Sequence of Nuclear receptor subfamily 1 group I member 3 (Homo sapiens) (Q14994 whole entry, looked up): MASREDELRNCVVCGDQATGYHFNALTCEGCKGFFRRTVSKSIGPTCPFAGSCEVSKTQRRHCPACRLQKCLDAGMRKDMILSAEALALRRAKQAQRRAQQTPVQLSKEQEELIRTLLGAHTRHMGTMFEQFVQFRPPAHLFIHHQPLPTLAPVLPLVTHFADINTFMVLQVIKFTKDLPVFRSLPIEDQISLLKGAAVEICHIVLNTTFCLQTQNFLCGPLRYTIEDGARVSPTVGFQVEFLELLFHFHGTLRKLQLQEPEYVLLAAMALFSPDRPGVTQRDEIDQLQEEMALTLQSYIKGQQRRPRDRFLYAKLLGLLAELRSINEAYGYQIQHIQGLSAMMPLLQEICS
# Sequence of Thyrotropin receptor (Homo sapiens) (P16473 whole entry, looked up): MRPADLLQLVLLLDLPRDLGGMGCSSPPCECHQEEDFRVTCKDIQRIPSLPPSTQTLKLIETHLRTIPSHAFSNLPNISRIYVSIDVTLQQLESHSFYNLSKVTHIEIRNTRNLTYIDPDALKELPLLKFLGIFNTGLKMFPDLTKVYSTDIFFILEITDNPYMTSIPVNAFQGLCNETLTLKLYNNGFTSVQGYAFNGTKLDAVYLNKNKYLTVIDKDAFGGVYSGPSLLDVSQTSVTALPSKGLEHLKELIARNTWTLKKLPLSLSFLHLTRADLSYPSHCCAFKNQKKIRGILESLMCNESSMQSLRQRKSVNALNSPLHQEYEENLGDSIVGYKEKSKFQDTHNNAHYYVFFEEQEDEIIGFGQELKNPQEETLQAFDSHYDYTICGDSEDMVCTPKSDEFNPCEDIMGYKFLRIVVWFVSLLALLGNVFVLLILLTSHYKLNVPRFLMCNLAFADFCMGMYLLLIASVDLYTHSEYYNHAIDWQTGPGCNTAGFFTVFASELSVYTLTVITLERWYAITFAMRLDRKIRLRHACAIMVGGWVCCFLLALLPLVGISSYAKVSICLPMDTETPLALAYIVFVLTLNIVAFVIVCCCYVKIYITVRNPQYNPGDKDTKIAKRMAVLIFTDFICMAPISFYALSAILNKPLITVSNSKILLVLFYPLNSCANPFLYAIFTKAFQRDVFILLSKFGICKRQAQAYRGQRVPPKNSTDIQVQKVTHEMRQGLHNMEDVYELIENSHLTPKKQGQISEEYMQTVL
structure (smiles),measurement,setting,value
COc1ccc(-n2nc(C(F)(F)F)cc2-c2ccc(Cl)cc2)cc1,Potency,[1],inactive
same,Potency,[2],11.2 µM (active)
same,Potency,[3],inactive
same,Potency,[4],12.6 µM (active)
same,outcome,[5],inactive
same,Potency,[6],inactive
same,Potency,[7],inactive
same,Potency,[8],inactive
same,outcome,[9],inactive
same,outcome,[10],inactive
same,activation,[11],-9.62%
same,outcome,[12],inactive
same,Potency,[13],inactive
N#CC(C#N)=Cc1ccc([N+](=O)[O-])c(O)c1,Potency,[1],inactive
same,Potency,[2],inactive
same,Potency,[3],inactive
same,Potency,[4],inactive
same,outcome,[5],inactive
same,Potency,[6],inactive
same,Potency,[7],inactive
same,Potency,[8],inactive
same,outcome,[9],inactive
same,outcome,[10],inactive
same,activation,[11],-0.188%
same,outcome,[12],inactive
same,Potency,[13],inactive
COc1cc(CCN)ccc1O,Potency,[1],inactive
same,Potency,[2],inactive
same,Potency,[3],inactive
same,Potency,[4],inactive
same,outcome,[5],inactive
same,Potency,[6],inactive
same,Potency,[7],inactive
same,Potency,[8],inactive
same,outcome,[9],inactive
same,outcome,[10],inactive
same,activation,[11],-0.312%
same,outcome,[12],inactive
same,Potency,[13],inactive
COc1ccc(CCN)cc1O,Potency,[2],inactive
same,Potency,[3],inactive
same,Potency,[4],inactive
same,outcome,[5],inactive
same,Potency,[6],inactive
same,Potency,[8],inactive
same,outcome,[9],inactive
same,outcome,[10],inactive
same,activation,[11],1.06%
same,outcome,[12],inactive
same,Potency,[13],inactive
CCN1C[C@]2(C)CC[C@@H](O)[C@]34C1[C@H](C[C@H]23)C12CCC(CC14)[C@](O)(CO)[C@H]2O (some centres not stated),Potency,[14],inactive
same,Potency,[15],inactive
same,Potency,[16],inactive
same,Potency,[17],inactive
same,Potency,[18],inactive
same,outcome,[19],inactive
COc1ccc(C23Oc4cc(OC)cc(OC)c4[C@](O)([C@H](c4ccccc4)C2C(=O)NCCCCNC(=O)c2ccccc2)[C@@H]3O)cc1 (some centres not stated),Potency,[20],inactive
same,Potency,[14],inactive
same,Potency,[15],inactive
same,Potency,[16],inactive
same,outcome,[19],inactive
C[N+]1(C)CCc2cc3c(cc2C1C1OC(=O)c2c1ccc1c2OCO1)OCO3 (configuration not stated),Potency,[1],inactive
same,Potency,[2],inactive
same,Potency,[3],inactive
same,Potency,[4],inactive
same,outcome,[5],inactive
same,Potency,[6],inactive
same,Potency,[7],inactive
same,Potency,[8],inactive
same,outcome,[9],inactive
same,outcome,[10],inactive
same,activation,[11],0.938%
same,outcome,[12],inactive
same,Potency,[13],inactive
CO[C@@H](/C=C/CC/C=C/C(=O)O)[C@@H](O)[C@H](C)/C=C(\C)[C@@H](O)[C@H](C)C(=O)CCCC1CC(=O)NC(=O)C1,Potency,[20],inactive
same,Potency,[14],inactive
same,Potency,[15],inactive
same,Potency,[16],inactive
same,Potency,[17],inactive
same,Potency,[18],inactive
same,outcome,[19],inactive
CN1CCc2cc(O)cc3c2C1Cc1ccc(O)c(O)c1-3 (configuration not stated),Potency,[1],inactive
same,Potency,[2],8.91 µM (active)
same,Potency,[3],8.91 µM (active)
same,Potency,[4],12.6 µM (active)
same,outcome,[5],inactive
same,Potency,[6],inactive
same,Potency,[7],inactive
same,Potency,[8],22.4 µM (active)
same,outcome,[9],inactive
same,outcome,[10],inactive
same,activation,[11],1.44%
same,outcome,[12],inactive
same,Potency,[13],inactive
CC(=O)N[C@H]1CCN2CCC[C@H]12,Potency,[20],inactive
same,Potency,[14],inactive
same,Potency,[15],inactive
same,Potency,[16],inactive
same,Potency,[17],inactive
same,Potency,[18],inactive
same,outcome,[19],inactive
COC(=O)C1=C2Nc3ccccc3[C@@]23CCN2CC(C(C)=O)C1C[C@H]23 (some centres not stated),Potency,[20],inactive
same,Potency,[14],inactive
same,Potency,[15],inactive
same,Potency,[16],inactive
same,Potency,[17],inactive
same,Potency,[18],17.2 µM (active)
same,outcome,[19],inactive
CNCCc1ccc(O)cc1,Potency,[20],inactive
same,Potency,[14],inactive
same,Potency,[15],inactive
same,Potency,[16],inactive
same,Potency,[17],inactive
same,Potency,[18],inactive
same,outcome,[19],inactive
CCC(=O)CCCCC[C@@H]1NC(=O)[C@H]2CCCCN2C(=O)[C@H]([C@@H](C)CC)NC(=O)[C@H](Cc2cn(OC)c3ccccc23)NC1=O,Potency,[20],2.34 µM (active)
same,Potency,[16],inactive
same,Potency,[17],inactive
same,Potency,[18],inactive
COc1ccc2[nH]cc(CCN(C)C)c2c1,Potency,[1],inactive
same,Potency,[3],inactive
same,Potency,[4],inactive
same,outcome,[5],inactive
same,Potency,[6],inactive
same,Potency,[7],inactive
same,Potency,[8],inactive
same,outcome,[9],inactive
same,outcome,[10],inactive
same,activation,[11],0.688%
same,outcome,[12],inactive
same,Potency,[13],inactive
CC1=CC2CC[C@@H]3[C@@H](C)C[C@H](C)[C@@H](C1)N23 (some centres not stated),Potency,[20],inactive
same,Potency,[14],inactive
same,Potency,[15],inactive
same,Potency,[17],inactive
same,Potency,[18],inactive
same,outcome,[19],inactive
